PubChem BioAssay (NCI)
Compounds without any hit were thinned out: in the full panel of roughly 83,000, 20% have a hit.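 Activity criterion: percent growth below 10, measured after cells in 96-well plates were exposed to a single compound concentration for 48 hours.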 Active and inactive are the calls of the source.

What was measured:
Test in all cases: NCI-60 one-dose screen, 48 h (100 = growth as untreated, 0 = no growth, -100 = all killed)
Settings in all cases: 10 µM unless noted
[1] = system: RPMI-8226 leukemia
[2] = system: OVCAR-8 ovarian
[3] = system: OVCAR-5 ovarian
[4] = system: OVCAR-4 ovarian
[5] = system: SK-OV-3 ovarian
[6] = system: IGROV1 ovarian
[7] = system: OVCAR-3 ovarian
[8] = system: HS 578T breast
[9] = system: NCI/ADR-RES ovarian

Measured: growth

C#Cc1cc(OC)c(C(=O)Nc2ccc(F)cc2C(=O)Nc2cccc(S(=O)(=O)C(F)(F)F)c2)cn1
inactive: [4] 27.8%
active: [1] -44.1% | [2] 5.67% | [3] -33.2% | [5] -70.5% | [6] -51% | [7] -30.2% | [8] -19.7% | [9] -29.1%

Cc1ccc2c(n1)C(=O)C(Cl)=C(Nc1ccc(C)c(C)c1)C2=O
inactive: [1] 11.1% | [2] 67.2% | [3] 91.6% | [5] 99.1% | [8] 32.8% | [9] 63.1%
active: [4] -29% | [6] -45.5% | [7] -21.4%

CC/C(=C(/c1ccc(Cl)cc1)c1ccc(OCCN)cc1)c1ccccc1
inactive: [1] 89.8% | [2] 100% | [3] 119% | [4] 99.3% | [5] 119% | [6] 96.8% | [8] 90.3%

O=C(/C=C/c1ccccc1)c1cccc(O)c1
active: [1] -17.9%
inactive: [2] 92.3% | [3] 101% | [4] 105% | [5] 107% | [6] 97.8% | [7] 106% | [8] 114% | [9] 107%

Cc1cc(Br)ccc1-n1cc(C#N)c(N)c1C(=O)c1ccc(Br)cc1
inactive: [1] 106% | [2] 106% | [3] 114% | [4] 114% | [5] 109% | [6] 110% | [7] 115% | [8] 106% | [9] 103%

C#CCN(C)CCCOc1ccc(NC(=O)CCCCCCC(=O)NO)cc1Cl
active: [1] 0.211%
inactive: [2] 17.7% | [3] 12.8% | [4] 41.9% | [5] 18.2% | [6] 17% | [7] 27.8% | [8] 19.7%

NCCNC(=O)c1cccc(COc2ccccc2NC(=O)c2cc(Br)c(Br)[nH]2)c1
inactive: [1] 86.8% | [2] 64.6% | [3] 101% | [5] 136% | [6] 88% | [7] 103% | [8] 100%

CC(=O)N1N=C(c2cc3ccccc3oc2=O)CC1c1cn(-c2ccccc2)nc1-c1ccc(C)cc1 (stereo not given)
inactive: [1] 102% | [2] 97.3% | [3] 94.1% | [4] 94.4% | [5] 95.2% | [6] 108% | [8] 93.7% | [9] 96.1%

COc1cc2oc(-c3cccc(NC(=O)c4cccc([N+](=O)[O-])c4)c3)cc(=O)c2c(OC)c1OC
active: [2] 6.56% | [8] -10.3%
inactive: [1] 48.8% | [3] 72.1% | [4] 37.6% | [5] 85.9% | [6] 64.6% | [7] 59% | [9] 34.6%

COc1ccc(C(=NNS(=O)(=O)c2ccc(C)cc2)c2ccccc2)cc1OC
inactive: [1] 93.6% | [2] 97.5% | [3] 103% | [4] 102% | [5] 107% | [6] 90.8% | [8] 104% | [9] 96.8%

COc1cc2c3c(cc4c5c(ccc4c3c1OC)OCO5)N(CCN(C)C)C2=O
active: [1] -21.7% | [2] 9.28% | [3] -6.73% | [4] -4.27% | [5] 2.24% | [6] -11.3% | [7] 0.51% | [8] -8.56% | [9] 4.67%

O=C(CCCCCC/C=C\c1csc(Br)n1)NO
inactive: [1] 53.9% | [2] 76% | [3] 80.1% | [4] 87.5% | [5] 95.1% | [6] 81.9% | [8] 87.1% | [9] 64.6%

Cn1cc(C2=C(c3coc4cc(Br)ccc34)C(=O)NC2=O)c2ccccc21
inactive: [1] 98.9% | [2] 87.2% | [3] 113% | [4] 100% | [5] 53.5% | [6] 64.7% | [7] 72.7% | [8] 52.8% | [9] 59.2%

O=C(CSc1cc[n+](CCCCO)c2ccccc12)n1ccc2ccccc21
inactive: [1] 103% | [2] 95.5% | [3] 102% | [4] 105% | [5] 91% | [6] 20.2% | [7] 104% | [8] 106% | [9] 105%

CC1CC(=O)C2=C(C1)Nc1ccc(Br)cc1CC2c1c[nH]c2ccc(Br)cc12 (stereo not given)
inactive: [2] 66.2% | [3] 82% | [4] 74.4% | [5] 77.3% | [6] 32.9% | [7] 42.1% | [8] 58% | [9] 26.6%

O=C(Nc1ccc(Cl)c(C(F)(F)F)c1)Nc1ccc2c(ccn2C(=O)c2cccc(F)c2)c1
inactive: [2] 34.1% | [3] 67.3% | [5] 99.1% | [6] 25% | [8] 52.4% | [9] 30.8%
active: [1] -6.63% | [4] 7.18% | [7] 9.54%

CN1CCN(c2ccc(Nc3nc(NCCCNS(=O)(=O)c4ccc(Cl)cc4)c4sccc4n3)cc2)CC1
active: [1] 4.97% | [4] -0.0486% | [7] -6.9%
inactive: [2] 17% | [3] 39.5% | [5] 54.1% | [6] 25.9% | [8] 20.2% | [9] 47.7%

C#Cc1nc(C(=O)NCCCCCCC(=O)NO)cs1
inactive: [2] 15.8% | [3] 10.2% | [4] 25.8% | [5] 29.2%
active: [1] -10.1% | [6] -72.6% | [8] -3.14% | [9] 2.01%

N#Cc1c(-c2cccs2)c(C#N)c(=O)n(Cc2nc3ccccc3[nH]2)c1N
inactive: [1] 95.9% | [2] 95.1% | [3] 116% | [4] 99.6% | [5] 95.4% | [6] 61.7% | [8] 102% | [9] 99.5%
